Compound activity as filed in PubChem BioAssay.
Sampled rows, rich in hits. Any-hit rate of the full collection: about 6.2%.
FMDV antiviral: antivirals against foot and mouth disease virus | FMDV antiviral cell-based qHTS | Potency, µM (series often up to 57.9 µM), for the others: at the top dose activity change, negative = inhibition, hits mostly inhibitors | hit rate 1.2% among 410,000 | AID 1159524; calls by dose curve; tested in HEK293T cells; also: read-out not given here; potency is read from the fitted curve at half-maximal effect; nearly all actives have a fitted effect of over 45% in size
HCMV antiviral: human cytomegalovirus inhibition | HFF cells, HCMV-luciferase reporter, 72 h; stronger effect = lower value | activity change, negative = inhibition, % at 57.5 µM | hit rate 4.5% among 410,000; in the data active = activity change below about -60%; inconclusive = no clear call, values can overlap the other calls; inactive = above about -39%
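Cell-based, HFFs, 1000 cells/well, 16 h 37C; cpds in DMSO + HCMV-luc, MOI 1 PFU/cell; 72 h 37C; OneGlo luminescence after 5 min RT; norm. to buffer vs Salinomycin 10uM.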
MARV entry inh: Marburg virus entry inhibition; Marburg virus pseudotyped entry inhibition, cell reporter; Potency, µM (titrated, usually from 37.8 µM), for the others: at the top dose activity change, negative = inhibition, usual class: inhibitors; hit rate 1.8% among 300,000; AID 540276; calls by dose curve; tested in HEK293 cells; also: potency is read from the fitted curve at half-maximal effect
LASV entry inh: inhibitors of Lassa virus binding or cell entry. Potency, µM (titrated, usually from 37.9 µM), inactives show at the highest dose activity change, negative = inhibition, actives largely listed as inhibitors. AID 540256. hit rate 1.2% among 300,000. Lassa virus pseudotype entry inhibition, cell reporter; calls by dose curve; tested in HEK293 cells; also: potency is read from the fitted curve at half-maximal effect; nearly all actives have a fitted effect of over 50% in size
* marks the source's active call; other numbers are inactive results; [ ] = remark or other dose. % is scaled to controls: 0 for no effect and ±100 for the full control effect.

`CCc1ccc(NC(=O)Cn2c(=O)n(-c3ccc(OC)cc3)c(=O)c3ccc(C(=O)NCc4ccc(C)cc4)cc32)cc1` gave FMDV antiviral -10.4%, HCMV antiviral -3.8, MARV entry inh 16.3%[46.1 µM] and LASV entry inh 5.3%[46.1 µM].
`CC(=O)c1cccc(N(C(=O)CNC(=O)c2ccco2)C(C(=O)NC2CCCC2)c2ccco2)c1` (configuration not stated) gave FMDV antiviral 24.9%, HCMV antiviral -6.9, MARV entry inh 0.5%[46.1 µM] and LASV entry inh inconclusive.
`CC(=O)c1ccc(-n2cc(-c3ccc(C(C)(C)C)cc3)[n+]3c2SCCC3)cc1` gave FMDV antiviral inconclusive, HCMV antiviral -98.3*, MARV entry inh inconclusive and LASV entry inh inconclusive.
Screening O=C(Nc1cccc(F)c1)c1ccc(CSc2ccccc2)o1 returned FMDV antiviral 20.7%, HCMV antiviral -11.1, MARV entry inh 7.31µM* and LASV entry inh 5.17µM*.
For COc1ccc(N2CCN(C(c3cccc(OC)c3OC)c3nnnn3C3CCCC3)CC2)cc1 (configuration not stated) the results were FMDV antiviral -18.0%, HCMV antiviral -21.5, MARV entry inh inconclusive and LASV entry inh 2.82µM*.
`Nc1c2c(nc3sc4c(c13)CCCCC4)CCCC2` gave FMDV antiviral -5.0%, HCMV antiviral -71.0*, MARV entry inh inconclusive and LASV entry inh inconclusive.
For COC(=O)C1CCN(Cc2ccc3c(c2)CN(C(=O)c2ncc(C)[nH]2)CCO3)CC1 the results were FMDV antiviral -12.0%.
For CC(=O)OC1CC(O)C(C)(C)C2CC(OC(C)=O)[C@]3(C)C(CC[C@@]4(C)C(c5ccoc5)OC(=O)C5OC534)[C@]12C (some centres not stated) the results were FMDV antiviral -11.0%.
Screening COC[C@@H]1CCCN1c1ccc2c(c1)O[C@@H](COCc1ccccc1)CN([C@H](C)c1ccccc1)S2(=O)=O returned FMDV antiviral 10.9% and HCMV antiviral -64.7*.
COc1ccc(CN2CCN(Cc3ccccc3C(F)(F)F)CC2)c(OC)c1 was read as FMDV antiviral -18.0%, HCMV antiviral inconclusive, MARV entry inh 11.2µM* and LASV entry inh inconclusive.
`COc1ccc(NC(=O)c2cccc([N+](=O)[O-])c2)cc1` gave FMDV antiviral 27.1%, HCMV antiviral 5.5, MARV entry inh 1.3%[46.1 µM] and LASV entry inh inconclusive.
Screening O=C(O)c1cc(N=Nc2c(O)ccc3ccccc23)cc(C(=O)O)c1 returned FMDV antiviral -27.3%, HCMV antiviral 150.0, MARV entry inh -8.1% and LASV entry inh inconclusive.
Screening CCn1cc2c(n1)-c1c(oc(C(=O)Nc3ccc(Br)cc3F)c1C)CC2 returned FMDV antiviral 22.0%, HCMV antiviral 82.4 and LASV entry inh -24.0%[46.1 µM].
For Cn1nnc2c(NCc3c(F)cccc3F)ncnc21 the results were FMDV antiviral 1.7%, HCMV antiviral -15.1 and LASV entry inh 3.5%[46.1 µM].
Screening COc1ccccc1Nc1nn2c(=O)c3ccc(C(=O)NCc4ccc(F)cc4)cc3nc2s1 returned FMDV antiviral inconclusive, HCMV antiviral -90.2* and LASV entry inh inconclusive.
Cc1ccccc1C(O)(Cc1ccccc1)C1CN2CCC1CC2 (configuration not stated) was read as FMDV antiviral -25.3%, HCMV antiviral -18.5, MARV entry inh inconclusive and LASV entry inh inconclusive.
For CN(Cc1cccs1)C(=O)COc1cccc(-n2cnnn2)c1 the results were FMDV antiviral -10.7%, HCMV antiviral -12.4, MARV entry inh -14.9% and LASV entry inh -0.4%.
`N#Cc1c(-c2ccc(Cl)cc2)[nH]c2ccccc12` gave HCMV antiviral -38.1.
Screening O=C1NC(=NCc2ccccc2)S/C1=C/c1ccc(O)cc1 returned FMDV antiviral 69.7%, HCMV antiviral -62.3*, MARV entry inh inconclusive and LASV entry inh inconclusive.
For COc1cc(NC(=O)CCS(=O)(=O)c2ccc3c(c2)CC(=O)N3C)cc(OC)c1OC the results were FMDV antiviral -10.1%, HCMV antiviral 8.8 and LASV entry inh inconclusive.
Screening CCOC(=O)N1CCN(C(=O)C2CCCN(S(=O)(=O)c3ccc(C)cc3)C2)CC1 (configuration not stated) returned FMDV antiviral -20.7%, HCMV antiviral -60.7*, MARV entry inh -5.9% and LASV entry inh -28.1%.
For CC(=O)Nc1cccc(C(=O)/C=C/c2cccs2)c1 the results were FMDV antiviral inconclusive, HCMV antiviral -32.3, MARV entry inh -8.8% and LASV entry inh -19.2%.
O=C(NCc1cccnc1)Nc1cccc(NC(=O)NCc2cccnc2)c1 was read as FMDV antiviral 18.5%, HCMV antiviral 11.2, MARV entry inh 1.9% and LASV entry inh -1.3%.
For CCOc1ccc(/C=C/C2=CC(C)(C)NC(=S)N2)cc1 the results were FMDV antiviral -9.6%, HCMV antiviral -93.8*, MARV entry inh 11.7%[46.1 µM] and LASV entry inh -10.9%.
For Cc1cc2c(cc1C)C(c1ccccc1OC(C)C)CC(=O)N2 (configuration not stated) the results were FMDV antiviral -12.9%, HCMV antiviral 18.1, MARV entry inh 1µM* and LASV entry inh inconclusive.
`COc1cccc(/C=C(\C#N)c2nc3ccccc3c(=O)[nH]2)c1OC` gave FMDV antiviral -25.1%, HCMV antiviral -8.2 and LASV entry inh 8.1%[46.1 µM].
Screening CCN(CC)C1CCN(C(=O)c2cnn(-c3ncc4c(n3)-c3ccccc3CCC4)c2COC)C1 (configuration not stated) returned FMDV antiviral -1.2%.
Screening CC(NS(=O)(=O)c1cccc(C(=O)NCc2ccncc2)c1)c1ccccc1 (configuration not stated) returned FMDV antiviral -3.9% and HCMV antiviral -99.6*.
`CN(CC(=O)Nc1ccc(Cl)cc1)c1ccc(S(=O)(=O)N2CCCCC2)cc1[N+](=O)[O-]` gave FMDV antiviral inconclusive, HCMV antiviral -67.7*, MARV entry inh inconclusive and LASV entry inh inconclusive.
`CCn1cc2nc(SCc3cc(C)ccc3C)n(Cc3ccc(OC)cc3)c(=O)c2n1` gave FMDV antiviral inconclusive, HCMV antiviral 1.6 and LASV entry inh inconclusive.
`COc1cc(Nc2nc(SCC(=O)c3ccc(Br)cc3)nc3ccccc23)cc(OC)c1` gave FMDV antiviral inconclusive, HCMV antiviral -62.3* and LASV entry inh -21.9%[46.1 µM].
O=c1c(F)cn([C@H]2CCCO2)c(=O)n1Cc1ccccc1Cl was read as MARV entry inh 1.6%.
`Cc1nc2ccccc2c2oc(C(=O)N3CC(C)CC(C)C3)cc12` (configuration not stated) gave FMDV antiviral inconclusive and HCMV antiviral -36.9.
`CSCCC(NC(=O)c1ccccc1Br)C(=O)NCc1ccc(F)cc1` (configuration not stated) gave FMDV antiviral -11.2% and HCMV antiviral -63.1*.
For COc1ccccc1-c1nc(NCc2cnc(C)cn2)c2ccccc2n1 the results were FMDV antiviral 1.4%.
Screening CC(=O)c1cccc(N(C(=O)CNC(=O)c2ccco2)C(C(=O)NC2CCCC2)c2ccc(C)o2)c1 (configuration not stated) returned FMDV antiviral 1.78µM*, HCMV antiviral -10.0, MARV entry inh 4.9%[46.1 µM] and LASV entry inh 9.5%.
